High-throughput results: PubChem BioAssay, several laboratories
BoNT-F LC inh = BoNT/F light chain protease inhibitors, primary screen, biochemical, flow cytometry, MLPCN library. Botulinum neurotoxin type F light chain protease (Clostridium botulinum). Multiplex microsphere protease cleavage assay. inhibition, % at 10 µM. 360,000 compounds, 0.22% hits. AID 588497, 2011; in the data active means inhibition above about 35%, passing the limit was not always enough; inconclusive means no clear call, values can overlap the other calls; further: plate controls were buffer without enzyme for full effect and enzyme alone for no effect
BJeLR viability = MLPCN primary cell-based screen for lethality selective to Ras in HRASV12 cells; BJeLR (HRASV12) viability, CellTiter-Glo ATP luminescence, 48 h; inhibition, % (test concentration not listed); 300,000 compounds, 0.17% hits; in the data active means inhibition above about 50%; inconclusive means no clear call, values can overlap the other calls
BoNT-A LC inh2 = BoNT/A light chain protease inhibitors, primary screen, biochemical, flow cytometry, MLPCN library; multiplex microsphere protease substrate cleavage; inhibition, % at 10 µM; 360,000 compounds, 0.17% hits; further: plate controls were buffer without enzyme for full effect and enzyme alone for no effect
3CLpro inhibitor = SARS-CoV 3CLpro protease inhibitors, primary screen, biochemical, quenched FRET. recombinant SARS-CoV 3CLpro, quenched FRET peptide cleavage. inhibition, % at 6 µM. 290,000 compounds, 0.14% hits; in the data active means inhibition above about 12%
Anthrax LF prot = Bacillus anthracis LF protease inhibitors, primary screen, biochemical, multiplex microsphere, MLPCN library; multiplex microsphere protease cleavage assay; inhibition, % at 10 µM; 360,000 compounds, 0.12% hits; AID 588501, 2011; further: plate controls were buffer without enzyme for full effect and enzyme alone for no effect
Bead autofluor = compound fluorescence in toxin protease inhibitor counterscreen; compound autofluorescence counterscreen, microsphere flow cytometry; stronger effect = higher value; fluorescence intensity (no concentration beside the values); 360,000 compounds, 3.1% hits; in the data active means fluorescence intensity above about 16000; inconclusive means no clear call, values can overlap the other calls
The depositor's hits bear a star; ? = inconclusive; . = no result shown. In the library only some 3.6% were active in any assay of this set; here they are far more common. Unless noted, no stated cut-off is given here; in the data, active means inhibition above about 30%; inconclusive means no clear call, values can overlap the other calls; inactive means below that.

SMILES | BoNT-F LC inh | BJeLR viability | BoNT-A LC inh2 | 3CLpro inhibitor | Anthrax LF prot | Bead autofluor
COc1ccc(CNC(=O)C2CCCN(c3nccc(C)n3)C2)cc1 (stereo unspecified) | -8 | -2 | 0 | 1 | -5 | 7273
CSc1ccccc1NC(=O)CN1C(=O)C2CC=CCC2C1=O (stereo unspecified) | 1 | . | -4 | . | 1 | ?
c1ccc(-c2noc(-c3ccc4ccccc4c3)n2)nc1 | -1 | 19 | -2 | 1 | -14 | 9264
CCN1CCN(C(=O)C(=O)c2cn(CC(=O)N3CCCC3)c3ccccc23)CC1 | -3 | -3 | -2 | 2 | -3 | 6511
CCOC(=O)C1(CCc2ccccc2)CCN(C(=O)CN2C(=O)CSC2=O)CC1 | 4 | 3 | 0 | 4 | -9 | 3826
COc1ccc2cc(C(c3nnnn3Cc3ccccc3)N3CCCCCC3)c(=O)[nH]c2c1 (stereo unspecified) | 0 | -3 | 0 | 5 | 1 | 18165*
Cc1ccnc(NS(=O)(=O)c2ccc(Cl)nc2)c1 | -1 | 5 | -1 | -4 | 2 | 5552
CCOC(=O)c1[nH]c2ccc(C)cc2c1N | -3 | -2 | 0 | -3 | 1 | 22785*
COc1ccc(CCNCc2cc3ccc(C)cc3[nH]c2=O)cc1OC | -31 | 0 | -2 | -2 | -13 | 3197
CCOc1cccc(CNCCNC(=O)c2nonc2N)c1 | -5 | 1 | 0 | -2 | 1 | 22612*
COc1ccc(CNC(=O)CN(c2ccc(C)cc2)S(=O)(=O)c2c(C)nn(C)c2C)cc1 | 5 | 14 | 0 | 2 | -2 | 5589
CCS(=O)(=O)N1CCCC(c2nc(-c3cccc(OC)c3)no2)C1 (stereo unspecified) | 0 | 0 | -1 | 2 | -2 | 23563*
COC(=O)c1ccccc1NC(=O)CSc1nccn1C | -9 | -4 | -1 | 1 | -5 | 3295
Cc1cc(C)c2c(c1)/C(=C/C(=O)c1ccc(Br)s1)C(=O)N2 | -8 | -6 | ? | 1 | -5 | 21983*
COc1ccc(-c2cc(-c3ccccc3)nc(-c3ccc4c(c3)NC(=O)CO4)c2)cc1 | 2 | -13 | ? | 0 | 0 | 19614*
Cc1ccc(-c2nnc(SCC(=O)Nc3ccccc3F)o2)cc1 | 8 | 56* | 1 | 3 | 5 | 6031
COc1ccc(C2C(C(=O)Nc3cccnc3)=C(C)Nc3nc(-c4cccs4)nn32)cc1 (stereo unspecified) | -2 | 5 | 0 | -4 | -2 | 21944*
O=C(NCCOc1nc(N2CCOCC2)nc(N2CCOCC2)n1)Nc1ccc(Cl)cc1 | 0 | -5 | -1 | 2 | -4 | 11489
COCCSc1nnc(NC(=O)COc2ccc3c(c2)OCO3)s1 | 1 | -7 | 0 | 0 | 1 | 5480
CN(Cc1nc(-c2cccnc2)no1)S(=O)(=O)c1ccccc1 | 7 | -8 | 0 | -1 | 1 | 2859
Cc1cccc(-n2c(SCC(=O)N3CC(=O)Nc4ccccc43)nc3ccccc3c2=O)c1C | -6 | -8 | 1 | 0 | -1 | 2719
COc1ccc(-c2nc3ccccc3c(=O)n2-c2cccnc2)cc1 | -2 | -5 | ? | 2 | 0 | 22591*
Cc1ccc2c(c1)CCCN2C(=O)c1cc(C)c(C)s1 | 4 | . | -1 | . | -4 | 4486
CCn1c(CNC(=O)c2cccs2)nnc1SCC(=O)Nc1ccc(Cl)cc1 | -5 | -25 | -2 | -4 | -5 | 17189*
CN(Cc1ccccc1)C(=O)CN1C(=O)c2ccccc2C1=O | -3 | -13 | -3 | -3 | 26 | 3400
SMILES | BoNT-F LC inh | BJeLR viability | BoNT-A LC inh2 | 3CLpro inhibitor | Anthrax LF prot | Bead autofluor
CCOC(=O)c1c(C)c(C(=O)NCCN2CCOCC2)c(C)n1CC | -7 | 6 | -5 | 1 | -4 | 17127*
Cc1cc(NC(=O)CSc2ccc(Cl)cc2)no1 | 2 | -6 | 2 | 5 | -1 | 22791*
CCOC(=O)c1cc2c(=O)n3ccccc3nc2n(C(C)C)c1=NC(=O)c1c(-c2c(F)cccc2Cl)noc1C | 24 | -21 | 71* | 1 | 34* | 2502
CCOc1cc(C(C(=O)NCC2CCCO2)N(C(=O)Cn2nnc3ccccc32)c2ccc(OC)c(OC)c2)ccc1O (stereo unspecified) | 0 | -6 | -1 | 0 | -2 | 5860
CC(C)CC(c1nnnn1Cc1ccccc1)N1CCC(C(N)=O)CC1 (stereo unspecified) | -16 | 3 | 1 | 0 | -5 | 4324
Cc1ccc(C)c(S(=O)(=O)NCc2ccc(C(=O)N3CCN(C)CC3)cc2)c1 | 0 | -2 | ? | -3 | -1 | 16472*
CNS(=O)(=O)c1ccc(CCC(=O)N2CCOCC2)cc1 | ? | -15 | 3 | 1 | -6 | 3301
CN(C)C(CNC(=O)c1ccc(NS(=O)(=O)c2ccc(F)cc2)cc1)c1ccco1 (stereo unspecified) | -186 | 1 | -128 | . | -27 | 36456*
COc1ccc(C)cc1N(CC(=O)N1CCCC1)S(C)(=O)=O | 5 | -6 | -1 | -8 | -10 | 3853
CC(=O)OCCN(CCCn1c(-c2ccncc2)nc2ccccc21)c1nc(CN2CCCCC2)cs1 | -9 | -2 | 0 | -6 | 3 | 3010
CCOC(=O)CNc1c(-c2ccccc2)nc2ccc(Cl)cn12 | -6 | 2 | 0 | 0 | 2 | 3693
O=C(Nc1cccc(C(F)(F)F)c1)c1ccc2nc(N3C(=O)CCC3=O)sc2c1 | 2 | -7 | 1 | 6 | -2 | 22304*
COc1ccc(-n2cc(CNCCc3cnc[nH]3)c(-c3cccc(F)c3)n2)cc1 | -13 | 4 | 0 | 3 | -2 | 2075
CCOC(=O)CN1C(=N)N(c2nc(NC(C)C)nc(NC(C)C)n2)CC1=O | 0 | 6 | -1 | -2 | 4 | 5231
COc1ccc2nc(NC(=O)C3CCN(C(=O)c4ccco4)CC3)sc2c1 | -3 | -4 | -3 | -2 | 2 | 3978
O=C(CSc1nc(-c2ccccc2)c(-c2ccccc2)[nH]1)NCc1ccco1 | -2 | -3 | 0 | -2 | -3 | 23502*
CC(NC(=O)C(Cc1ccccc1)NC(=O)c1ccccc1)C(=O)O (stereo unspecified) | -1 | -11 | ? | -1 | -1 | 22982*
CCCn1c(SCC(=O)Nc2cc(C)on2)nc2c1c(=O)n(C)c(=O)n2C | 3 | 3 | 0 | 3 | -4 | 22114*
CN(C(=O)CN1CCN(c2cc(-c3ccc(-c4ccccc4)cc3)ncn2)CC1)c1ccccc1 | -3 | . | 0 | . | 4 | 3981
CC(C)c1cc(C(N)=O)c(NC(=O)C2CCC2)s1 | 4 | -12 | 1 | 7 | 0 | 21955*
COc1ccc(-c2nnc(NC(=O)c3ccc(S(=O)(=O)N4CCc5ccccc5C4)cc3)o2)cc1 | 4 | 76* | 0 | -4 | 2 | 4538
O=C(CN1C(=O)CC(c2ccco2)Sc2ccccc21)NCc1ccc2c(c1)OCO2 (stereo unspecified) | -3 | 0 | -3 | 3 | -2 | 23277*
COc1ccccc1N1CCN(c2nc3c(C)cccn3c(=O)c2C=O)CC1 | 2 | 0 | ? | -5 | -1 | 20185*
O=C(Nc1cccc(Cl)c1N1CCCC1)c1ccc(Br)o1 | -6 | -2 | -2 | 4 | -3 | 21468*
